Assay results published in PubChem BioAssay (NCATS).
Inconclusive results are not listed. Activity calls are given as the source filed them. Calls follow the shape of the dose curve; as a rule, active = well fitted curve in the direction sought with a large enough effect; inconclusive = small, poorly fitted or top-dose-only effect, or another doubt; inactive = no such curve, though single readings can be large; an effect the other way counts as inactive or inconclusive.

Experiments:
[1] = Quantitative High-Throughput drug screen in 47 multiple myeloma cell lines against the NCATS MIPE library collection: Karpas25_ECACC cell viability assay (AID 1918968; also: nearly all actives have a fitted effect of over 35% in size)
Summary of the method: (§1)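 CellTiter-Glo luminescence (ATP) after 48 h compound exposure, 37C/5% CO2; 500 cells/well; MIPE 4.0 approved/investigational drugs pinned in; DMSO = 100%, media only = 0% viability.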

[2] = Quantitative High-Throughput drug screen in 47 multiple myeloma cell lines against the NCATS MIPE library collection: KMS27_JCRB cell viability assay (AID 1918970); also: nearly all actives have a fitted effect of over 30% in size
Summary of the method: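 CellTiter-Glo luminescence after 48 h drug exposure at 37 °C; 500 cells/well, 1536-well format, pin-tool compound addition; DMSO = 100%, media-only = 0% viability.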

[3] = Quantitative High-Throughput drug screen in 47 multiple myeloma cell lines against the NCATS MIPE library collection: KMS21BM_JCRB cell viability assay (AID 1918974); conditions: ATP luminescence, 48 h; viability: at 45.8 µM (top of the series) unless noted
Summary of the method: as §1

[4] = Quantitative High-Throughput drug screen in 47 multiple myeloma cell lines against the NCATS MIPE library collection: MOLP8_DSMZ cell viability assay (AID 1918977); also: nearly all actives have a fitted effect of over 45% in size
Summary of the method: (§2)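 ATP-based CellTiter-Glo luminescence after 48 h drug exposure (37 °C, 5% CO2) of 500 myeloma cells per well. DMSO-only wells set 100% viability, media-only wells 0%; MIPE 4.0 library added by pin tool.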

[5] = Quantitative High-Throughput drug screen in 47 multiple myeloma cell lines against the NCATS MIPE library collection: KMS28PE_JCRB cell viability assay (AID 1918983); also: nearly all actives have a fitted effect of over 35% in size
Summary of the method: as §2

[6] = Quantitative High-Throughput drug screen in 47 multiple myeloma cell lines against the NCATS MIPE library collection: L363_DSMZ cell viability assay (AID 1918984); also: nearly all actives have a fitted effect of over 40% in size
Summary of the method: as §2

[7] = Quantitative High-Throughput drug screen in 47 multiple myeloma cell lines against the NCATS MIPE library collection: KMS34_JCRB cell viability assay (AID 1918985); also: nearly all actives have a fitted effect of over 40% in size
Summary of the method: as §2

[8] = Quantitative High-Throughput drug screen in 47 multiple myeloma cell lines against the NCATS MIPE library collection: KMS12PE_JCRB cell viability assay (AID 1918972); also: nearly all actives have a fitted effect of over 30% in size
Summary of the method: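 CellTiter-Glo ATP luminescence gave viability after 48 h compound treatment at 37C of 500 multiple myeloma cells per well. Normalisation used DMSO-only wells as 100% and media-only wells as 0% viability; primary qHTS of approved and investigational drugs.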

[9] = Quantitative High-Throughput drug screen in 47 multiple myeloma cell lines against the NCATS MIPE library collection: KMS26_JCRB cell viability assay (AID 1918975); also: nearly all actives have a fitted effect of over 45% in size
Summary of the method: (§3)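 Steps: seed 500 cells per well; pin-transfer MIPE 4.0 library; incubate 48 h at 37C, 5% CO2, humidified; add CellTiter-Glo, 5 min room temperature; read luminescence.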

[10] = Quantitative High-Throughput drug screen in 47 multiple myeloma cell lines against the NCATS MIPE library collection: MMM1_PLB cell viability assay (AID 1918976); also: nearly all actives have a fitted effect of over 35% in size
Summary of the method: as §2

[11] = Quantitative High-Throughput drug screen in 47 multiple myeloma cell lines against the NCATS MIPE library collection: NCIH929_DSMZ cell viability assay (AID 1918978); also: nearly all actives have a fitted effect of over 35% in size
Summary of the method: as §2

[12] = Quantitative High-Throughput drug screen in 47 multiple myeloma cell lines against the NCATS MIPE library collection: OCIMY1_PLB cell viability assay (AID 1918979); also: nearly all actives have a fitted effect of over 35% in size
Summary of the method: as §2

[13] = Quantitative High-Throughput drug screen in 47 multiple myeloma cell lines against the NCATS MIPE library collection: MM1S_ATCC cell viability assay (AID 1918980); also: nearly all actives have a fitted effect of over 45% in size
Summary of the method: as §2

[14] = Quantitative High-Throughput drug screen in 47 multiple myeloma cell lines against the NCATS MIPE library collection: MM1R_ATCC cell viability assay (AID 1918981); also: nearly all actives have a fitted effect of over 35% in size
Summary of the method: as §2

[15] = Quantitative High-Throughput drug screen in 47 multiple myeloma cell lines against the NCATS MIPE library collection: LP1_DSMZ cell viability assay (AID 1918982); also: nearly all actives have a fitted effect of over 35% in size
Summary of the method: as §2

[16] = Quantitative High-Throughput drug screen in 47 multiple myeloma cell lines against the NCATS MIPE library collection: KMS20_JCRB cell viability assay (AID 1918973); also: nearly all actives have a fitted effect of over 45% in size
Summary of the method: as §1

[17] = Quantitative High-Throughput drug screen in 47 multiple myeloma cell lines against the NCATS MIPE library collection: OCIMY7_PLB cell viability assay (AID 1918987); conditions: OCI-MY7 myeloma viability, CellTiter-Glo ATP, 48 h; viability (% of DMSO): at 45.8 µM (top of the series); also: nearly all actives have a fitted effect of over 65% in size
Summary of the method: as §2

[18] = Quantitative High-Throughput drug screen in 47 multiple myeloma cell lines against the NCATS MIPE library collection: OCIMY5_PLB cell viability assay (AID 1918988); also: nearly all actives have a fitted effect of over 65% in size
Summary of the method: as §2

[19] = Quantitative High-Throughput drug screen in 47 multiple myeloma cell lines against the NCATS MIPE library collection: KMS12BM_JCRB cell viability assay (AID 1918971); also: nearly all actives have a fitted effect of over 35% in size
Summary of the method: as §3

Measured: Potency
Potency is read from the fitted curve at half-maximal effect.

NC(=O)NN=Cc1ccc([N+](=O)[O-])o1
inactive: [4] | [5] | [7]
active: [1] 16.6 µM | [2] 14.8 µM | [3] 5.9 µM | [6] 23.5 µM

Clc1ccc(-c2nc3sccn3c2C=NOCc2ccc(Cl)c(Cl)c2)cc1
inactive: [1] | [8] | [9] | [4] | [11] | [12] | [13] | [14] | [15] | [7]
active: [10] 0.372 µM

COc1cc(Nc2ncc(F)c(Nc3ccc4c(n3)NC(=O)C(C)(C)O4)n2)cc(OC)c1OC
active: [1] 1.66 µM | [2] 11.8 µM | [16] 1.05 µM | [9] 9.35 µM | [10] 1.48 µM | [4] 7.43 µM | [11] 1.18 µM | [12] 1.66 µM | [5] 0.833 µM | [7] 4.69 µM | [17] 0.743 µM | [18] 6.62 µM
inactive: [13]

O=C(Nc1ccccc1Br)N[C@@H]1CCN(c2ccc(C(F)(F)F)cn2)C1
inactive: [8] | [4] | [11] | [12] | [6] | [7]
active: [1] 18.7 µM | [10] 23.5 µM

CC[C@]1(O)C[C@@H]2CN(CCc3c([nH]c4ccccc34)[C@@](C(=O)OC)(c3cc4c(cc3OC)N(C=O)[C@@H]3C45CCN4CC=C[C@](CC)([C@H]45)[C@@H](OC(C)=O)[C@]3(O)C(=O)OC)C2)C1 (stereo partly drawn)
active: [19] 18.7 µM | [9] 23.5 µM | [10] 10.5 µM | [13] 18.7 µM | [14] 20.9 µM | [15] 20.9 µM | [5] 23.5 µM | [7] 23.5 µM | [17] 9.35 µM | [18] 20.9 µM
inactive: [2] | [8] | [6]

COc1cc(N2CCC(N3CCN(C)CC3)CC2)ccc1Nc1ncc(Cl)c(Nc2ccccc2S(=O)(=O)C(C)C)n1
inactive: [1] | [12]
active: [17] 0.264 µM

COc1ccc2cc(-c3nc(-c4ccc(S(C)=O)cc4)[nH]c3-c3ccncc3)ccc2c1 (stereo not drawn)
active: [1] 26.4 µM | [16] 7.43 µM | [18] 14.8 µM
inactive: [4] | [5]

NC(=O)c1cnc(-c2ccc(C3(N)CCC3)cc2)c(-c2ccccc2)c1
active: [1] 13.2 µM | [19] 8.33 µM | [10] 0.743 µM | [11] 1.48 µM | [15] 2.64 µM | [5] 0.332 µM | [17] 1.87 µM | [18] 0.187 µM

COc1cccc(-c2cc(=O)c3ccccc3o2)c1N
active: [1] 1.66 µM | [16] 7.43 µM | [11] 0.332 µM | [14] 5.9 µM | [17] 2.96 µM
inactive: [2] | [4]

C=C1C(=O)OC(CCCCCCCC)C1C(=O)O (stereo not drawn)
active: [1] 26.4 µM | [17] 11.8 µM
inactive: [2] | [4] | [15] | [5] | [6] | [7]

C[C@]12CC[C@@H]3c4ccc(O)cc4CC[C@H]3[C@H]1C[C@@H](O)[C@H]2O
active: [9] 0.0418 µM | [10] 13.2 µM | [18] 3.32 µM
inactive: [1] | [16] | [11] | [12] | [14] | [7]

OC[C@H]1O[C@@H](Oc2cc(O)cc(C=Cc3ccc(O)cc3)c2)[C@H](O)[C@@H](O)[C@H]1O
active: [18] 9.35 µM
inactive: [2] | [19] | [8] | [9] | [4] | [5] | [7]

CN(C)CCC=C1c2ccccc2COc2ccc(CC(=O)O)cc21
inactive: [2] | [19] | [8] | [16] | [15] | [5] | [7]

CN(C[C@@H]1COCCO1)S(=O)(=O)Nc1ccc2ccc3ncc(-c4cnn(C)c4)cc3c(=O)c2c1
active: [1] 3.32 µM | [19] 16.6 µM | [8] 0.743 µM | [3] 5.26 µM | [11] 7.43 µM | [13] 16.6 µM | [14] 18.7 µM | [17] 0.469 µM | [18] 3.72 µM

CCCCCN(C)CCC(O)(P(=O)(O)O)P(=O)(O)O
inactive: [1] | [2] | [9] | [11] | [12] | [13] | [6] | [7] | [17]

CN(C)c1cc(NC(=O)CNC(C)(C)C)c(O)c2c1C[C@@H]1C[C@H]3[C@H](N(C)C)C(=O)C(C(N)=O)=C(O)[C@@]3(O)C(=O)C1=C2O
active: [10] 14.8 µM | [4] 9.35 µM
inactive: [2] | [19] | [8] | [9] | [11] | [13] | [15] | [5] | [18]

CC=CCC=CCCC(=O)[C@H]1O[C@@H]1C(N)=O
active: [1] 18.7 µM | [8] 23.5 µM | [4] 14.8 µM | [13] 20.9 µM | [6] 18.7 µM | [17] 14.8 µM | [18] 14.8 µM
